28 molecules from ChEMBL document CHEMBL4513216, “Probing the Open Global Health Chemical Diversity Library for Multistage-Active Starting Points for Next-Generation Antimalarials” (ACS Infect Dis, 2020) can be followed below.

The campaign covered roughly 69,000 compounds. About 8,600 (12%) showed an effect of 50% or more. This excerpt belongs to a sample that is enriched for strong results.

In this assay the test system is Plasmodium berghei. Briefly: Screen against P. berghei liver stage (PbLuc), transformed with Luciferase, at 10uM. In kind it is functional, HepG2. Particulars: tested at 10 uM.
With `COC1CCC[C@@H]2CN(Cc3csc(C)n3)C[C@H]12` (stereo partly drawn), the INHIBITION is 40.3%.
Consider `CN(C)C(=O)c1cccc(C2CNCCN2C)c1` (stereo not drawn), for which the INHIBITION was found to be 15.255%.
For `CN([C@@H]1CC[C@@H](N2CCOCC2)[C@@H]1O)S(=O)(=O)c1ccccc1`, the INHIBITION is on record as 3%.
Then `Cc1nn(C)c2nc(-c3ccccn3)nc(NC[C@@H]3CCCO3)c12`, with 10.4%.
Then `O=C(c1cnccn1)N1C[C@@H]2C[C@@H](c3nc(C4CC4)cs3)O[C@@H]2C1`, with 10.7%; and `O=C(NCc1ccco1)N1CCCCC1c1nc(C2CC2)no1` (stereo not drawn), with 16%.
The value for `CO[C@@H]1CCN(Cc2nccn2C)[C@H]1Cc1cccnc1` was 32.2%; that for `CN(C)C(=O)N1C[C@H]2CC[C@@H](C1)N(C/C=C/c1ccc(F)cc1)C2` was -27.7%; that for `O=C(NCC1CCS(=O)(=O)C1)c1cccc(CN2CCCC2)c1` (stereo not drawn) was 24.7%.
With `CC(C)n1cc(CN(Cc2ccc(F)cc2)CC2CCCO2)cn1` (stereo not drawn), the INHIBITION is 18.4%.
Then `COc1ncc(CN2CCC3(CCCN(CC4CCCCC4)C3)C2)cn1` (stereo not drawn), with 6.94%.
`O=C(NCC1CCCN1Cc1ccccc1)NCC1(O)CCC1` (stereo not drawn): the INHIBITION stood at 53.8%.
Take `CC(C(=O)NCc1cccs1)N1CCN(Cc2nccn2C)CC1` (stereo not drawn): the INHIBITION is listed as 46.4%.
On to `Cc1cnc(C(=O)N2CCCC(c3c(C)c(=O)nc4n3CCC4)C2)cn1` (stereo not drawn), for which the INHIBITION worked out at -17.7%.
Then `CC(=O)N1CC(c2n[nH]c3ncccc23)C1`, with 27.6%.
For `CCc1noc(C2CCCCN2C(=O)c2cccs2)n1` (stereo not drawn), the INHIBITION is 9.32%.
Take `CN(C(=O)Cc1ccccc1F)C1CCN(c2ccccn2)CC1`: the INHIBITION amounted to 52.3%.
On to `CNC(=O)[C@H]1C[C@@H]2CN(Cc3c(C)noc3C)C[C@@H]2N1C(C)=O`, for which the INHIBITION is reported as 22.2%.
As to `Cc1nsc(C(=O)NCCc2ccc(F)cc2)n1`, the INHIBITION was -10.6%.
In the case of `COc1cccc(-c2nc(C)c(C(=O)N[C@H](CO)CC(C)C)s2)c1`, the INHIBITION is -23.7%.
As to `CCOC(=O)c1sc2ccsc2c1CNC(=O)C(C)OC` (stereo not drawn), the INHIBITION was determined as 17.8%.
Then `COc1ccc(C(C(=O)O)N(C)Cc2ccon2)cc1Cl` (stereo not drawn), with -23.5%; and `CC(C)CN1CCC2(CCN(Cc3ccoc3)CC2)C1=O`, with 50.7%; and `CC(=O)NCCNC(=O)CN1CCCC1c1c(C)nn(C)c1C` (stereo not drawn), with 60.2%.
Then `Cc1nn(C)c(Cl)c1C(=O)NCc1cccnc1N1CCOCC1`, with -13%.
Then `Cc1cc(C(F)(F)F)n2nc(C3CCCN(S(C)(=O)=O)C3)cc2n1` (stereo not drawn), with 26.475%; and `COCCCNS(=O)(=O)c1ccc(N2CCCCS2(=O)=O)cc1`, with 73.4%; and `O=S(=O)(c1cccs1)N1CCN2C[C@H](OCC3CC3)C[C@H]2C1`, with 8.85%.
